# From PubChem BioAssay (NCI)
# This is part of a sample that, as a whole, favours compounds with a hit. Of some 83,000 tested, about 20% had one in any assay.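 Growth was measured after 48 h exposure to one concentration of compound in 96-well plates. Values under 10 count as active.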 Unmarked numbers belong to inactive results. The source made the active and inactive calls.
# Tested on: HCT-116 colon
# Experiment: NCI-60 one-dose screen, 48 h (100 = growth as untreated, 0 = no growth, -100 = all killed)
# Conditions: 10 µM unless noted
row,SMILES,growth
1,CCCCN(CC)CCCCCCCCCCN1CCCc2cc(OC)ccc21,69.7%
2,COc1cc(NC(N)=NCC(C)(C)COc2ccc(C(F)(F)F)cc2)cnc1C#N,37.7%
3,COc1ccc2nc(NC(=O)c3cccnc3Nc3cc(OC)c(OC)c(OC)c3)sc2c1,-2.4% (active)
4,CCN(CC)CCC(=O)c1ccc(OC)c2ccccc12,88.4%
5,COc1ccc(/C=C2\N=C3Sc4cc(Cl)ccc4C(=O)N3C2=O)cc1,104%
6,Nc1c(C(=O)Nc2ccccc2)sc2nc3c(cc12)CN(CCc1ccccc1)CC3,98.3%
7,CC(C)Oc1nc2c(c(=O)n(C)c(=O)n2C)n1C,101%

# Tested on: HCC-2998 colon
# Experiment: as above
# Conditions: 10 µM unless noted
row,SMILES,growth
1,OCC1C2C=CC(C2)C1CO (stereo not given),125%
2,Fc1ccc(Cc2ccc(F)cc2)cc1,114%
3,O=c1ccc2cc3ccccc3cc2[nH]1,83.3%
4,COc1ccc(-c2nn(-c3ccccc3)cc2/C=C/C(=O)OCc2cn(-c3ccc(F)c(Cl)c3)nn2)cc1,98.7%
5,COc1ccccc1N1CCN(CCn2c(=O)c3c(c4ccccc4n3C)n(C)c2=O)CC1,104%
6,CCCCCCCCCCNC(=O)CCl,84.4%
7,N=S(=O)(NC(=O)c1ccc(Cl)cc1Cl)c1ccc(Br)s1 (stereo not given),102%
8,CCOC(=O)/C=C/C(=O)[C@H](CC(C)C)NC(=O)[C@H](Cc1ccccc1)NC(=O)OCc1ccccc1,99.2%
9,COC1/C=C\OC2(C)Oc3c(C)c(O)c4c(O)c(c(CN(C)CCO)c(O)c4c3C2=O)NC(=O)/C(C)=C\C=C/C(C)C(O)C(C)C(O)C(C)C(OC(C)=O)C1C (stereo not given),121%
10,COc1nc2c(cc1S(=O)(=O)c1ccccc1)CCc1c-2cnn1Cc1ccccc1,60.5%
11,O=S(=O)(NCCCNc1cc(-c2cn(-c3ccccc3)nc2-c2ccccc2)ccn1)c1ccc(C(F)(F)F)cc1,64.1%
12,N#CC1=C(N)Oc2c(ccc3ccccc23)C1c1cccs1 (stereo not given),16.7%
13,CCN(CC)CCCNc1cc(OC)cc2nc3cc(Cl)ccc3nc12,27.5%
14,O=C(CN1CCN(c2cc3c(cc2F)c(=O)c(C(=O)O)cn3C2CC2)CC1)Nc1nc(-c2ccc(Cl)cc2)cs1,29.8%
15,O=C1CC(c2nc3ccccc3[nH]2)CN1C1CCCCC1 (stereo not given),98.7%
16,COc1cc(OC)c(/C=C/c2cc[n+](C)c3ccccc23)c(OC)c1,10%
17,CCN(CC)c1ccc(CNc2cc(C)nc3ccc(OC)cc23)cc1,-92.6% (active)

row,SMILES,growth
1,CCCCCN(CCCCC)CCC[C@@H](C)[C@H]1CC[C@H]2[C@@H]3[C@H](OCCCN)C[C@@H]4C[C@H](OCCCN)CC[C@]4(C)[C@H]3C[C@H](OCCCN)[C@]12C,59.6%
2,COc1cc(OC)c(/C=C/S(=O)(=O)Cc2ccc(OC)c(N)n2)c(OC)c1,18.8%
3,CC(=O)C1=C(O)C=C2Oc3c(C(=O)/C=C/c4cc(C(F)(F)F)cc(C(F)(F)F)c4)c(O)c(C)c(O)c3[C@]2(C)C1=O,-87.4% (active)
4,Cc1cc(Nc2nc(N3CCOCC3)nc3ccccc23)n[nH]1,83.4%
5,COc1cc(OC)c(/C=C/C(=O)c2c(OC)cc(OC)cc2OC)c(OC)c1,30.3%
6,c1ccc(CSc2ncnc3nc[nH]c23)nc1,125%
7,C=C(CN1CCN(c2cccc(C(F)(F)F)n2)CC1)c1ccc(C(=O)Nc2ccccc2N)cc1,-41% (active)
8,CN1CCOCCOCCOc2ccccc2NC(=O)c2nc(cnc2N)-c2ccc(cc2)S1(=O)=O,32.2%
9,COc1cc(/C=N/N(C)C)ccc1O,107%
10,O=C(/C=C/c1ccc(B(O)O)cc1)/C=C/c1ccc(B(O)O)cc1,-77.1% (active)
11,CCC(=O)OCc1cccc(OC)c1,101%
12,COc1cnc2c(c1)C(=O)c1c-2n(CCCBr)c(=O)c2cc([N+](=O)[O-])ccc12,13.7%
13,C/C(=C(/c1ccc(O)cc1)c1ccc(OCCN2CCCC2)cc1)c1ccccc1,66.3%
14,CCCCCCCCCc1cc(CN2CCCCC2)c(O)c(CN2CCCCC2)c1,68.2%
15,COc1cc(NC(N)=NCC(C)(C)COc2ccc(C(F)(F)F)cc2)cnc1C#N,18.9%
16,COc1ccc2nc(NC(=O)c3cccnc3Nc3cc(OC)c(OC)c(OC)c3)sc2c1,77.8%
